The whole screen tested about 5,500 compounds, of which about 2,000 (36%) were called active. Roughly 18% stayed inconclusive and do not appear here. The list shows a part of the results. Unmarked numbers belong to inactive results. No stated cut-off is given here; in the data, active means normalized growth mostly below about 0.91 (no sharp cut-off); inconclusive means no clear call, values can overlap the other calls; inactive means mostly above about 0.92.
Experiment: chemical genetic growth profiling, strain panel (AID 1159580);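 further: tested at 20 µM; growth read once vehicle control cultures reached saturation at 30 °C; 1 = growth at the plate median or of vehicle wells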
Settings: S. cerevisiae deletion strains, growth OD

For CC(=O)Oc1ccc2c(c1)CCC1C2CCC2(C)C1CC(OC(C)=O)C2OC(C)=O (stereo unspecified), the normalized growth (locus YAL021C, strain ccr4, stronger effect = lower value) was 0.948, the normalized growth (locus YAL026C, strain drs2, stronger effect = lower value) was 1.01 and the normalized growth (locus YAL030W, strain snc1, stronger effect = lower value) was 0.97. It also gave a normalized growth (locus YBL061C, strain skt5, stronger effect = lower value) of 0.997, a normalized growth (locus YBR009C, strain hhf1, stronger effect = lower value) of 0.985 and a normalized growth (locus YBR023C, strain chs3, stronger effect = lower value) of 0.983. For the same compound, the normalized growth (locus YBR171W, strain sec66, stronger effect = lower value) was 1, the normalized growth (locus YBR231C, strain swc5, stronger effect = lower value) was 0.982 and the normalized growth (locus YBR279W, strain paf1, stronger effect = lower value) was 0.987. The normalized growth (locus YCL011C, strain gbp2, stronger effect = lower value) was 0.994, the normalized growth (locus YCL016C, strain dcc1, stronger effect = lower value) was 0.978 and the normalized growth (locus YCL069W, strain vba3, stronger effect = lower value) was 0.993. It also gave a normalized growth (locus YCR088W, strain abp1, stronger effect = lower value) of 0.992, a normalized growth (locus YDL005C, strain med2, stronger effect = lower value) of 0.987 and a normalized growth (locus YDL040C, strain nat1, stronger effect = lower value) of 0.975. It also gave a normalized growth (locus YDR001C, strain nth1, stronger effect = lower value) of 1.01, a normalized growth (locus YDR069C, strain doa4, stronger effect = lower value) of 0.954 and a normalized growth (locus YDR137W, strain rgp1, stronger effect = lower value) of 0.925. The normalized growth (locus YDR159W, strain sac3, stronger effect = lower value) was 0.902, the normalized growth (locus YDR195W, strain ref2) was 0.992 and the normalized growth (locus YDR297W, strain sur2, stronger effect = lower value) was 0.988. It also gave a normalized growth (locus YDR334W, strain swr1, stronger effect = lower value) of 0.987, a normalized growth (locus YDR335W, strain msn5, stronger effect = lower value) of 1.01 and a normalized growth (locus YDR392W, strain spt3, stronger effect = lower value) of 0.856. For the same compound, the normalized growth (locus YEL003W, strain gim4, stronger effect = lower value) was 0.986, the normalized growth (locus YEL037C, strain rad23, stronger effect = lower value) was 1.02 and the normalized growth (locus YEL061C, strain CIN8 (second series), stronger effect = lower value) was 1.01. It also gave a normalized growth (locus YER015W, strain faa2, stronger effect = lower value) of 0.985, a normalized growth (locus YER016W, strain bim1, stronger effect = lower value) of 0.973 and a normalized growth (locus YER111C, strain swi4, stronger effect = lower value) of 0.994. The normalized growth (locus YER155C, strain BEM2 (second series), stronger effect = lower value) was 1, the normalized growth (locus YFR010W, strain ubp6, stronger effect = lower value) was 0.997 and the normalized growth (locus YGL167C, strain pmr1, stronger effect = lower value) was 0.98. The normalized growth (locus YGL173C, strain kem1, stronger effect = lower value) was 0.99, the normalized growth (locus YGL227W, strain vid30, stronger effect = lower value) was 0.995 and the normalized growth (locus YGL240W, strain doc1, stronger effect = lower value) was 0.935. The normalized growth (locus YGL253W, strain hxk2, stronger effect = lower value) was 0.997, the normalized growth (locus YHR013C, strain ard1, stronger effect = lower value) was 0.961 and the normalized growth (locus YHR027C, strain rpn1, stronger effect = lower value) was 0.987. It also gave a normalized growth (locus YHR142W, strain chs7, stronger effect = lower value) of 0.968, a normalized growth (locus YJL092W, strain hpr5, stronger effect = lower value) of 1.01 and a normalized growth (locus YJL095W, strain BCK1 (second series), stronger effect = lower value) of 0.984. For the same compound, the normalized growth (locus YJL115W, strain asf1, stronger effect = lower value) was 1.01, the normalized growth (locus YJL129C, strain trk1, stronger effect = lower value) was 0.967 and the normalized growth (locus YJL154C, strain vps35, stronger effect = lower value) was 0.985. For the same compound, the normalized growth (locus YJL164C, strain tpk1, stronger effect = lower value) was 0.952, the normalized growth (locus YJL166W, strain qcr8, stronger effect = lower value) was 0.987 and the normalized growth (locus YJL187C, strain SWE1, stronger effect = lower value) was 0.99. The normalized growth (locus YKL160W, strain elf1, stronger effect = lower value) was 0.962, the normalized growth (locus YKR026C, strain gcn3, stronger effect = lower value) was 1.01 and the normalized growth (locus YKR091W, strain srl3, stronger effect = lower value) was 0.988. For the same compound, the normalized growth (locus YLL001W, strain dnm1, stronger effect = lower value) was 1, the normalized growth (locus YLL026W, stronger effect = lower value) was 0.964 and the normalized growth (locus YLL041C, strain sdh2, stronger effect = lower value) was 0.999. It also gave a normalized growth (locus YLR027C, strain aat2, stronger effect = lower value) of 0.995, a normalized growth (locus YLR221C, strain rsa3, stronger effect = lower value) of 0.978 and a normalized growth (locus YLR258W, strain gsy2, stronger effect = lower value) of 0.988. It also gave a normalized growth (locus YLR262C, strain YPT6 (second series), stronger effect = lower value) of 0.877, a normalized growth (locus YLR320W, strain mms22, stronger effect = lower value) of 0.943 and a normalized growth (locus YLR342W, strain FKS1, stronger effect = lower value) of 0.971. It also gave a normalized growth (locus YLR357W, strain rsc2, stronger effect = lower value) of 0.952, a normalized growth (locus YLR370C, strain arc18, stronger effect = lower value) of 0.989 and a normalized growth (locus YLR384C, strain iki3, stronger effect = lower value) of 0.983. For the same compound, the normalized growth (locus YML120C, strain ndi1, stronger effect = lower value) was 0.997, the normalized growth (locus YMR058W, strain fet3, stronger effect = lower value) was 1 and the normalized growth (locus YMR125W, strain sto1, stronger effect = lower value) was 1. It also gave a normalized growth (locus YMR129W, stronger effect = lower value) of 0.995, a normalized growth (locus YMR205C, strain PFK2, stronger effect = lower value) of 0.972 and a normalized growth (locus YMR231W, strain pep5, stronger effect = lower value) of 0.996. The normalized growth (locus YNL071W, strain lat1, stronger effect = lower value) was 0.962, the normalized growth (locus YNL209W, strain ssb2, stronger effect = lower value) was 0.976 and the normalized growth (locus YNL248C, strain rpa49, stronger effect = lower value) was 0.991. For the same compound, the normalized growth (locus YNL322C, strain KRE1 (second series), stronger effect = lower value) was 0.966, the normalized growth (locus YNR049C, strain mso1, stronger effect = lower value) was 1 and the normalized growth (locus YOR001W, strain rrp6, stronger effect = lower value) was 0.983. For the same compound, the normalized growth (locus YOR070C, strain gyp1, stronger effect = lower value) was 0.995, the normalized growth (locus YOR080W, strain dia2, stronger effect = lower value) was 0.987 and the normalized growth (locus YOR083W, strain WHI5, stronger effect = lower value) was 0.952. The normalized growth (locus YOR106W, strain vam3, stronger effect = lower value) was 0.954, the normalized growth (locus YOR265W, strain rbl2, stronger effect = lower value) was 0.996 and the normalized growth (locus YOR270C, strain vph1, stronger effect = lower value) was 0.925. It also gave a normalized growth (locus YOR290C, strain snf2, stronger effect = lower value) of 0.97, a normalized growth (locus YPL051W, strain arl3, stronger effect = lower value) of 0.967 and a normalized growth (locus YPL078C, strain atp4, stronger effect = lower value) of 0.987. For the same compound, the normalized growth (locus YPL106C, strain sse1, stronger effect = lower value) was 0.831 (active) and the normalized growth (locus YPL240C, strain hsp82, stronger effect = lower value) was 0.995.

— PubChem BioAssay AID1159580 (chemical genetic matrix, 2015)
